Measurements reported in the supplement of paper PMC13380429.

How the values were obtained:
[1] = system: Vero E6 infected with SARS-CoV-2; test: morphology score (similarity to uninfected cells); higher = more like uninfected cells; conditions: 24 h
[2] = system: Vero E6 infected with SARS-CoV-2; test: SARS-CoV-2 infection rate relative to infected DMSO; higher = more infection, active = 60 or less; conditions: 24 h

C[C@H](NCc1ccc(OCc2cccc(F)c2)cc1)C(N)=O [safinamide] (10 µM)
morphology score [1]: -0.052 | SARS-CoV-2 infection rate [2]: 115% (inactive)

NC1=N[C@@](c2cccc(-c3cncnc3)c2)(c2ccnc(C(F)F)c2)c2cccc(F)c21 (10 µM)
morphology score [1]: 0.163 | SARS-CoV-2 infection rate [2]: 92.5% (inactive)

Cn1nc(-c2ccc(C(F)(F)F)cc2)nc2c(=O)n(C)c(=O)nc1-2 [walrycin-B] (0.833333 µM)
morphology score [1]: 0.4 | SARS-CoV-2 infection rate [2]: 86.5% (inactive)

O=C(/C=C\n1cnc(-c2cc(C(F)(F)F)cc(C(F)(F)F)c2)n1)NNc1cnccn1 [selinexor] (10 µM)
morphology score [1]: -0.235 | SARS-CoV-2 infection rate [2]: 106% (inactive)

CCCCCCCCCCC(CO)CCCCCCCC (stereo not given) [2-octyldodecan-1-ol] (10 µM)
morphology score [1]: 0.0425 | SARS-CoV-2 infection rate [2]: 110% (inactive)

CC(=O)O[C@H]1C[C@@H]2CC[C@@H]3[C@H](CC[C@@]4(C)[C@H]3C[C@H](N3CC[N+](C)(C)CC3)[C@@H]4OC(C)=O)[C@@]2(C)C[C@@H]1N1CC[N+](C)(C)CC1 [pipecuronium] (10 µM)
morphology score [1]: 0.0487 | SARS-CoV-2 infection rate [2]: 106% (inactive)

O=C(O)CNC(=O)c1ccccc1 [hippuric-acid] (10 µM)
morphology score [1]: -0.0766 | SARS-CoV-2 infection rate [2]: 109% (inactive)

Cc1cc(C)c(S(=O)(=O)n2cc(C)cc2C)c(C)c1 (10 µM)
morphology score [1]: 0.0664 | SARS-CoV-2 infection rate [2]: 102% (inactive)

CCCCCCc1ccc(O)cc1O.Nc1c2ccccc2nc2ccccc12 [acrisorcin] (0.833333 µM)
morphology score [1]: 0.293 | SARS-CoV-2 infection rate [2]: 97% (inactive)

NCCCS(=O)(=O)O [tramiprosate] (10 µM)
morphology score [1]: 0.072 | SARS-CoV-2 infection rate [2]: 104% (inactive)

CC(C)(C)C(=O)NCCCC(=O)O [pivagabine] (10 µM)
morphology score [1]: 0.0513 | SARS-CoV-2 infection rate [2]: 105% (inactive)

CCOC(=O)N1CSC[C@H]1C(=O)O [telmesteine] (10 µM)
morphology score [1]: 0.00511 | SARS-CoV-2 infection rate [2]: 99.5% (inactive)

O=C(O)COc1cccc(CN(Cc2ccc(-n3cccn3)cc2)S(=O)(=O)c2cccnc2)c1 [taprenepag] (10 µM)
morphology score [1]: -0.0257 | SARS-CoV-2 infection rate [2]: 100% (inactive)

C[C@@]12CCc3occc3[C@H]1CC[C@@]13C[C@@H](CC[C@H]12)[C@@](O)(CO)C3 [cafestol] (10 µM)
morphology score [1]: -0.0842 | SARS-CoV-2 infection rate [2]: 112% (inactive)

N#Cc1cnc2c(Cl)cc(NCc3cn(CCN4CCCCCC4)nn3)cc2c1Nc1ccc(F)c(Cl)c1 [cot-inhibitor-1] (10 µM)
morphology score [1]: 0.16 | SARS-CoV-2 infection rate [2]: 104% (inactive)

CCN(CC)CCNC(=O)c1ccc(N)cc1 [procainamide] (10 µM)
morphology score [1]: 0.00737 | SARS-CoV-2 infection rate [2]: 116% (inactive)

COc1cc2c(Nc3ccc(Cl)c(Cl)c3F)ncnc2cc1OC[C@@H]1C[C@@H]2CN(C)C[C@@H]2C1 (10 µM)
morphology score [1]: -0.291 | SARS-CoV-2 infection rate [2]: 120% (inactive)

O=c1c(-n2ccnn2)c[nH]n1-c1cc(N2CCOCC2)ncn1 [molidustat] (10 µM)
morphology score [1]: 0.0599 | SARS-CoV-2 infection rate [2]: 98.5% (inactive)

Cc1occc(=O)c1[O-].Cc1occc(=O)c1[O-].[O]=[V+2] [bis(maltolato)oxovanadium(IV)] (10 µM)
morphology score [1]: -0.461 | SARS-CoV-2 infection rate [2]: 106% (inactive)

CC[C@@H]1Cn2c(c3nc(-c4ccccc4)nc-3n(C)c2=O)N1 (10 µM)
morphology score [1]: 0.14 | SARS-CoV-2 infection rate [2]: 90.5% (inactive)

CS(=O)(=O)OCCCCOS(C)(=O)=O [busulfan] (10 µM)
morphology score [1]: -0.026 | SARS-CoV-2 infection rate [2]: 102% (inactive)

CC(C)N(C[C@H]1O[C@@H](n2cnc3c(N)ncnc32)[C@H](O)[C@@H]1O)[C@H]1C[C@@H](CCc2nc3cc(C(C)(C)C)ccc3[nH]2)C1 (10 µM)
morphology score [1]: 0.122 | SARS-CoV-2 infection rate [2]: 110% (inactive)

CN(C)C(=O)n1nnnc1Cc1ccc(-c2ccccc2)cc1 (0.833333 µM)
morphology score [1]: 0.00131 | SARS-CoV-2 infection rate [2]: 85% (inactive)

N[C@@H](Cc1ccc(O)cc1)C(=O)O [plovamer-acetate] (10 µM)
morphology score [1]: 0.0812 | SARS-CoV-2 infection rate [2]: 108% (inactive)

O=C(/C=C/c1ccc(O)c(O)c1)OCCc1ccccc1 [caffeic-acid-phenethyl-ester] (10 µM)
morphology score [1]: -0.0125 | SARS-CoV-2 infection rate [2]: 79% (inactive)

COc1cccc2c1C(=O)c1c(O)c3c(c(O)c1C2=O)C[C@@](O)(C(=O)CO)C[C@@H]3O[C@H]1C[C@H](N2CCO[C@H](OC)C2)[C@H](O)[C@H](C)O1 [nemorubicin] (0.833333 µM)
morphology score [1]: 0.0228 | SARS-CoV-2 infection rate [2]: 108% (inactive)

Cc1cc(Cl)ccc1OCCCC(=O)NO [droxinostat] (10 µM)
morphology score [1]: 0.199 | SARS-CoV-2 infection rate [2]: 90% (inactive)

CN(C)C(=O)COC(=O)Cc1ccc(OC(=O)c2ccc(NC(=N)N)cc2)cc1 [camostat-mesilate] (10 µM)
morphology score [1]: 0.0997 | SARS-CoV-2 infection rate [2]: 114% (inactive)

COc1cc(N2CCC(O)CC2)ccc1Nc1cc(Nc2ccccc2S(=O)(=O)C(C)C)c2cc[nH]c2n1 (0.833333 µM)
morphology score [1]: -0.0202 | SARS-CoV-2 infection rate [2]: 106% (inactive)

C=CC(=O)Nc1cccc(Oc2nc(Nc3ccc(N4CCN(C)CC4)cc3)nc3ccsc23)c1 [olmutinib] (0.833333 µM)
morphology score [1]: -0.0965 | SARS-CoV-2 infection rate [2]: 94.5% (inactive)

C[C@@H](N)[C@@H](O)c1ccccc1 [1S,2R-phenylpropanolamine] (10 µM)
morphology score [1]: -0.131 | SARS-CoV-2 infection rate [2]: 114% (inactive)

CCC(=O)[C@@]1(C)[C@H](C)C[C@H]2[C@@H]3CCC4=CC(=O)C=C[C@]4(C)[C@H]3[C@@H](O)C[C@@]21C [rimexolone] (10 µM)
morphology score [1]: 0.134 | SARS-CoV-2 infection rate [2]: 98.5% (inactive)

O=C1NC(=O)[C@@]2(CCOc3ccc(F)cc32)N1 [sorbinil] (10 µM)
morphology score [1]: 0.139 | SARS-CoV-2 infection rate [2]: 98% (inactive)

Cc1nccn1CCC(C(N)=O)(c1ccccc1)c1ccccc1 [imidafenacin] (10 µM)
morphology score [1]: 0.133 | SARS-CoV-2 infection rate [2]: 93% (inactive)

CNC(=O)c1ccccc1Nc1cc(Nc2ccc(N3CCOCC3)cc2OC)ncc1C(F)(F)F (10 µM)
morphology score [1]: -0.0543 | SARS-CoV-2 infection rate [2]: 111% (inactive)

COC(=O)c1ccccc1O [methyl-salicylate] (10 µM)
morphology score [1]: -0.162 | SARS-CoV-2 infection rate [2]: 110% (inactive)

CCCCOc1cc(C(=O)NCCN(CC)CC)c2ccccc2n1 [cinchocaine] (10 µM)
morphology score [1]: 0.435 | SARS-CoV-2 infection rate [2]: 88% (inactive)

CNC(=O)O[C@H]1COc2ccc(N3CCN(C4COC4)CC3)cc2[C@@H]1NC(=O)c1ccc(F)cc1 (10 µM)
morphology score [1]: 0.123 | SARS-CoV-2 infection rate [2]: 95.5% (inactive)

Cc1sc2c(c1C)C(c1ccc(Cl)cc1)=N[C@@H](CC(N)=O)c1nnc(C)n1-2 (0.833333 µM)
morphology score [1]: -0.0333 | SARS-CoV-2 infection rate [2]: 104% (inactive)

Clc1ccc(CSC(Cn2ccnc2)c2ccc(Cl)cc2Cl)cc1 (stereo not given) [sulconazole] (10 µM)
morphology score [1]: -0.0348 | SARS-CoV-2 infection rate [2]: 110% (inactive)

O[C@@H]1CO[C@H]2[C@@H]1OC[C@@H]2O [isosorbide] (10 µM)
morphology score [1]: 0.0141 | SARS-CoV-2 infection rate [2]: 112% (inactive)

COc1cc(C(=O)N(CC[C@H]2CCCN2C)C/C(C)=C/c2ccccc2F)cc(OC)c1OC (racemic) (10 µM)
morphology score [1]: 0.055 | SARS-CoV-2 infection rate [2]: 108% (inactive)

Clc1ccc(C(c2ccc(Cl)cc2)C(Cl)(Cl)Cl)cc1 (10 µM)
morphology score [1]: 0.0848 | SARS-CoV-2 infection rate [2]: 106% (inactive)

CC(C)=CCC[C@](C)(O)[C@H]1CC[C@]2(C)[C@@H]1[C@H](O)C[C@@H]1[C@@]3(C)CC[C@H](O)C(C)(C)[C@@H]3[C@@H](O)C[C@]12C [hemomex-s] (10 µM)
morphology score [1]: 0.173 | SARS-CoV-2 infection rate [2]: 104% (inactive)

CCN(C)C(=O)Oc1cccc([C@H](C)N(C)C)c1 [rivastigmine] (10 µM)
morphology score [1]: 0.136 | SARS-CoV-2 infection rate [2]: 101% (inactive)

O=C(O)CCc1ccc(NCc2cccc3c2CCCN3CCOc2ccccc2)cc1F (10 µM)
morphology score [1]: -0.0144 | SARS-CoV-2 infection rate [2]: 110% (inactive)

O=C(O)C(=O)CBr [3-bromopyruvate] (10 µM)
morphology score [1]: -0.102 | SARS-CoV-2 infection rate [2]: 111% (inactive)

CCOC(=O)Nc1ccc2c(c1)N(C(=O)CN(CC)CC)c1ccccc1CC2 (10 µM)
morphology score [1]: 0.0358 | SARS-CoV-2 infection rate [2]: 101% (inactive)

O=C(O)CCC/C=C\C[C@@H]1[C@@H](/C=C/[C@@H](O)COc2cccc(Cl)c2)[C@H](O)C[C@@H]1O (racemic) [cloprostenol-(+/-)] (10 µM)
morphology score [1]: -0.0265 | SARS-CoV-2 infection rate [2]: 110% (inactive)

CCCc1c(OCC(O)COc2ccc3c(=O)cc(C(=O)O)oc3c2CCC)ccc(C(C)=O)c1O (stereo not given) (10 µM)
morphology score [1]: 0.197 | SARS-CoV-2 infection rate [2]: 99.5% (inactive)

CCCCNc1nc(N)c2[nH]c(=O)n(Cc3ccc(OCCN(C)C)nc3)c2n1 (10 µM)
morphology score [1]: 0.0113 | SARS-CoV-2 infection rate [2]: 103% (inactive)

C[C@H](N)[C@H](O)c1ccc(O)c(O)c1 [levonordefrin] (10 µM)
morphology score [1]: 0.0723 | SARS-CoV-2 infection rate [2]: 94.5% (inactive)

CC(C)COc1ccc(CNC(=O)N(Cc2ccc(F)cc2)C2CCN(C)CC2)cc1 [pimavanserin] (10 µM)
morphology score [1]: 0.709 | SARS-CoV-2 infection rate [2]: 23% (active)

O=C(Nc1cc(C(F)(F)F)ccc1O)Nc1cc(C(F)(F)F)ccc1O (10 µM)
morphology score [1]: 0.119 | SARS-CoV-2 infection rate [2]: 104% (inactive)

C[C@@H]1CCO[C@H]2Cn3cc(C(=O)NCc4ccc(F)cc4F)c(=O)c(O)c3C(=O)N12 [dolutegravir] (10 µM)
morphology score [1]: 0.0816 | SARS-CoV-2 infection rate [2]: 112% (inactive)

CC(C)C(=O)OC[C@H]1O[C@@H](n2ccc(N)nc2=O)[C@](C)(F)[C@@H]1OC(=O)C(C)C [mericitabine] (10 µM)
morphology score [1]: 0.0222 | SARS-CoV-2 infection rate [2]: 102% (inactive)

C#CC1(OCC(O)CN2CCN(c3cccc(C(F)(F)F)c3)CC2)CCCCC1 (stereo not given) [terciprazine] (10 µM)
morphology score [1]: 0.107 | SARS-CoV-2 infection rate [2]: 104% (inactive)

C1=N/C2=N/c3ccc(OCCN4CCCC4)c(c3)COC/C=C/COCc3cccc(c3)C(=C1)N2 [pacritinib] (0.833333 µM)
morphology score [1]: 0.286 | SARS-CoV-2 infection rate [2]: 80% (inactive)

Nc1nc(=O)c2nc(CNc3ccc(C(=O)N[C@@H](CCC(=O)O)C(=O)O)cc3)cnc2[nH]1 [folic-acid] (10 µM)
morphology score [1]: 0.207 | SARS-CoV-2 infection rate [2]: 102% (inactive)

CC1(C)OC(=O)NC1=O [dimethadione] (10 µM)
morphology score [1]: -0.0571 | SARS-CoV-2 infection rate [2]: 102% (inactive)
